Hits are enriched below; roughly 19% of the tested compounds scored in any of these assays.
KB-V1 MDR tox – qHTS assay for MDR1-selective chemotherapeutics: Primary screen using the drug-selected MDR subline cells KB-V1; AID 1347076, 2019; KB-V1 MDR cells viability, CellTiter-Glo, 72 h; 400,000 tested, 3.4% active; Potency, µM (top dose mostly 46.1 µM), usual class: cytotoxic; further: nearly all actives have a fitted effect of over 60% in size
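Readout: CellTiter-Glo luminescence, 10 min after addition. Cells: KB-V1 MDR subline, 72 h at 37 degrees C with compound. Analysis: corrected, normalized data fitted to concentration-effect curves.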
DT40 TDP1 no CPT – qHTS for Inhibitors of human tyrosyl-DNA phosphodiesterase 1 (TDP1): qHTS in cells in absence of CPT | DT40 Tdp1-/- hTDP1 cells, no CPT, ATP luminescence, 48 h | Potency, µM (titrated, usually from 46.2 µM), for inactives: at the highest dose activity change, negative = growth inhibition, hits mostly inhibitors | 420,000 tested, 15% active; further: nearly all actives have a fitted effect of over 55% in size
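Readout: luminescence from CellTiter-Glo after 30 min in the dark at RT. Cells: DT40 Tdp1-/- with stable hTDP1, 400/well. Exposure: compounds alone, ≥48 hr, 37 °C.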
DT40 TDP1 CPT – qHTS for Inhibitors of human tyrosyl-DNA phosphodiesterase 1 (TDP1): qHTS in cells in presence of CPT; chicken DT40 Tdp1-/-;hTDP1 cells + 20 nM CPT, ATP luminescence, 48 h; Potency, µM (highest dose often 46.2 µM), without a hit: top-dose activity change, negative = growth inhibition, hits mostly inhibitors; 420,000 tested, 12% active; further: nearly all actives have a fitted effect of over 55% in size
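Cell growth measured by CellTiter-Glo luminescence after a minimum 48 h, 37 C compound exposure with 20 nM CPT in Tdp1-knockout DT40 cells stably expressing hTDP1, seeded 400/well; qHTS titration format.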
HT1080NT lethal – qHTS for induction of synthetic lethality in tumor cells producing 2HG: qHTS for the HT-1080-NT fibrosarcoma cell line; Potency, µM (top dose mostly 46.1 µM), for inactives: at the top dose activity, negative = less viability, usual class: cytotoxic; 360,000 tested, 1.6% active; HT-1080-NT fibrosarcoma viability, CellTiter-Glo ATP luminescence, 48 h; AID 686970, 2013;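 further: NT is the 2HG producing partner of a matched IDH1 knockdown line; 0% = DMSO-treated cells and -100% = media-only wells without cells; nearly all actives have a fitted effect of over 55% in size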
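Compounds were tested in concentration-response format on HT-1080-NT cells for 48 hours at 37 degrees C. Cell viability came from CellTiter-Glo luminescence; curves were classified by r2, response magnitude and activity.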
HT1080 IDH1KD tx – qHTS for induction of synthetic lethality in tumor cells producing 2HG: qHTS for the HT-1080-IDH1KD cell line | Potency, µM (titrated, usually from 46.1 µM), without a hit: at the top dose activity, negative = toxicity, most hits filed as cytotoxic | AID 686971, 2013 | HT-1080 IDH1 knockdown viability, ATP luminescence, 48 h | 360,000 tested, 2% active;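 further: 0% = DMSO wells and -100% = cell-free medium wells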
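Using the IDH1-knockdown HT-1080 line run in the same batch and compound series as the NT line, viability after 48 h at 37 °C was determined by CellTiter-Glo luminescence and expressed as % activity.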
KB-3-1 tox – qHTS assay for MDR1-selective chemotherapeutics: Primary screen using the parental adenocarcinoma cell KB-3-1. KB-3-1 viability, CellTiter-Glo ATP luminescence, 72 h. Potency, µM (highest dose often 46.1 µM), usual class: cytotoxic. 400,000 tested, 1.4% active; further: nearly all actives have a fitted effect of over 60% in size
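Multi-concentration cytotoxicity screen in KB-3-1 cells grown in DMEM lacking phenol red with 10% FBS. After 72 h at 37 °C with compound, ATP-dependent luminescence was recorded.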
* hit, by the source's call; i = inactive; ? = inconclusive; / = no result given; [ ] = dose if it differs, or a comment. The call rests on the fitted dose curve; in most records, active means well fitted curve in the direction sought with a large enough effect; inconclusive means small, poorly fitted or top-dose-only effect, or another doubt; inactive means no such curve, though single readings can be large; an effect the other way counts as inactive or inconclusive. Unless noted, on the % scale 0 is the no-effect control and ±100 the full control effect; potency means the concentration at half of the fitted maximal effect.

SMILES	KB-V1 MDR tox	DT40 TDP1 no CPT	DT40 TDP1 CPT	HT1080NT lethal	HT1080 IDH1KD tx	KB-3-1 tox
Cc1ccc(S(=O)(=O)N2CCCCC2)c(C)c1NS(C)(=O)=O	i	-7%	-4%	?	12%	i
Cc1nc(-c2ccccc2)sc1-c1ccc(SCC(=O)NCc2ccccc2)nn1	i	-22%	-3%	/	/	i
CCc1ccc(NC(=O)C(NS(=O)(=O)c2cccc3nsnc23)c2ccccc2)cc1 (centres undefined)	i	26µM*	?	0%	-7%	i
COC(=O)[C@@]12C[C@@H](CC(=O)NCCCCc3ccccc3)C(=O)N(Cc3ccc4c(c3)OCO4)C1=CCC(C)(C)C2	23µM*	13µM*	?	?	?	?
COc1ccc(NC(=O)CC2C(=O)N(c3ccccc3)C(=O)N2Cc2cccnc2)cc1 (centres undefined)	/	-21%	-8%	/	/	/
C=CCn1c(SCC(=O)c2ccc(O)c(O)c2)nnc1-c1cccc(C)c1	i	18µM*	16µM*	1%	-10%	i
Cc1cc(C)cc(NC(=O)c2ncn(-c3ccccc3)n2)c1	i	?	-21%	/	/	i
COc1ccccc1CNC(=O)c1cc2sccc2n1Cc1ccc(Cl)cc1	i	?	?	/	/	i
CO[C@H]1C[C@H](O[C@H]2[C@H](C)[C@@H](O[C@@H]3O[C@H](C)C[C@H](N(C)C)[C@H]3O)[C@@H](C)C[C@]3(CO3)C(=O)[C@H](C)[C@@H](O)[C@@H](C)[C@@H](C)OC(=O)[C@@H]2C)O[C@@H](C)[C@@H]1O	/	4%[21.1 µM]	-23%[21.1 µM]	/	/	/
CCOC(=O)c1c(CCl)nc2ccccc2c1-c1ccccc1	i	23µM*	13µM*	-8%	-15%	i
O=C(O)C1CSC(c2coc3ccccc3c2=O)N1 (centres undefined)	i	?	26µM*	-29%	?	i
c1csc(C2Nc3ccccc3-c3nc4ccccc4n32)c1 (centres undefined)	?	?	16µM*	6%	5%	i
N#Cc1ccsc1NC(=O)CN1CCCCCC1	i	?	-27%	12%	18%	i
COc1ccc(N(C)C(=O)c2cn(CC(C)C)c(=O)c3cc(OC)c(OC)cc23)c(OC)c1	?	-26%	?	-4%	-1%	i
CCOc1ccccc1C(=O)Nn1c(C2CCC2)nc2ccccc2c1=O	i	23µM*	9.2µM*	?	-27%	i
Fc1ccc(NC(=S)SCc2ccc3c(c2)OCO3)cc1F	i	18µM*	?	1%	-14%	i
CC(NCC(=O)Nc1cc(S(=O)(=O)N2CCOCC2)ccc1Cl)c1ccc(Cl)cc1Cl (centres undefined)	?	23µM*	?	-3%	-30%	?
O=C1OCC2=C1C(c1ccc3c(c1)OCO3)Sc1ccccc1N2 (centres undefined)	i	21µM*	13µM*	-3%	-23%	i
COc1ccc(/C=N\NC(=O)c2ccccc2)cc1COc1ccccc1	i	?	?	1%	?	i
Cc1cc(C)cc(-n2ccn(CC(=O)Nc3ccccc3C(F)(F)F)c(=O)c2=O)c1	/	3%	3%	/	/	/
O=C(Nc1ccon1)c1ccc(Cl)c(S(=O)(=O)N2CCCCC2)c1	?	23µM*	?	-14%	-26%	i
O=C(NCC1CCCO1)c1ccc(Cl)c(NS(=O)(=O)c2ccc(F)cc2)c1 (centres undefined)	?	-14%	-20%	0%	0%	i
OB(O)O	/	-19%	3%	/	/	/
COc1cc(C(=O)Nc2scc(-c3ccc(C)cc3)c2C(=O)O)cc(OC)c1OC	i	0%	-11%	6%	-20%	i
NC(c1ccc(F)c(F)c1)c1nc(-c2cc(F)cc(F)c2)cs1 (centres undefined)	i	?	-41%	22%	12%	i
SMILES	KB-V1 MDR tox	DT40 TDP1 no CPT	DT40 TDP1 CPT	HT1080NT lethal	HT1080 IDH1KD tx	KB-3-1 tox
Cc1nc(CC(=O)Nc2ccc(C)c(C)c2)cs1	/	-15%	8%	/	/	/
COc1ccc(C(=O)NNC(=S)NC(=O)c2ccco2)cc1	?	8.2µM*	5.2µM*	?	?	?
O=C(NCCCN1CCN(c2ccccc2F)CC1)c1ccc2nc(N3CCCCC3)sc2c1	i	?	?	/	/	i
Cc1cc(C)nc(-n2nc(C)cc2NC(=O)c2cccc(S(=O)(=O)N3CCOCC3)c2)n1	i	21µM*	?	11%	12%	i
Oc1cccc(-c2csc(C(O)(c3ccccc3)C(F)(F)F)n2)c1 (centres undefined)	i	?	?	?	-17%	i
O=C(NCCNc1ccnc2cc(Cl)ccc12)c1ccccc1F	i	4.1µM*	6.5µM*	-6%	-2%	?
CCOc1ccc(NC(=O)CN2C(=O)NC(C)(c3ccc(OC(F)F)cc3)C2=O)cc1 (centres undefined)	i	23µM*	18µM*	?	18µM*	?
COc1ccc(C(=O)Nc2nc(CC(=O)NCc3ccc(F)cc3)cs2)cc1	?	?	?	1%	-4%	i
O=C(CSc1nc(C2CC2)nc2ccccc12)Nc1ccccc1Cl	i	-25%	-23%	14%	2%	i
COC(=O)[C@]12CCCCC=C1N(Cc1ccco1)C(=O)[C@H](CC(=O)N1CCCCC1)C2	i	-24%	-1%	12%	2%	i
COc1cc(CNc2ncnc3c2ncn3[C@H]2CN(CCc3ccccc3)C[C@@H](CO)O2)cc(OC)c1OC	i	?	?	14%	-1%	i
Cc1ccc(/C=N/NC(=O)c2cc(C3CC3)nc3ccccc23)o1	?	3.7µM*	4.1µM*	?	5.8µM*	?
CC(=O)Nc1cccc(NC(=O)CSc2nc(=O)n3cccc(C)c3n2)c1	i	2%	-8%	3%	4%	i
Cc1nc(-c2ccc(F)cc2)c(CC(=O)N(C)CC(=O)Nc2ccc(Cl)c(C(F)(F)F)c2)s1	i	?	?	?	16µM*	i
Cc1ccc(NS(=O)(=O)c2ccc3[nH]c4c(c3c2)CCCCCC4)cc1	i	?	26µM*	/	/	?
Clc1ccc(CN2C3=NCCN3c3ccccc32)cc1	i	?	13µM*	?	?	i

Bioassay records (PubChem BioAssay)
